“And” between values parts separate entries of the source, which are not always exact repeats. Identical values can stand only once. Where a structure was tested more than once in an assay, its records may differ in their call. The source made the active and inactive calls. The calls were made as follows: active = hit-call score of the fitted dose curve at least 0.9, where 1 is the maximum; inactive = score below 0.9.

A short description of assay [1]: BSK_CASM3C_SRB: Viability Assessment in the BioMAP Diversity Plus: CASM3C Assay (AID 2283050).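 Also: total protein by SRB staining as cytotoxicity measure in parallel cultures.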 To be noted: primary human coronary artery smooth muscle cells.
Read-out in assay [2]: Thrombomodulin, THBD (gene 7056)
As to the kind of experiment: BSK_CASM3C_Thrombomodulin: BioMAP Diversity Plus: CASM3C Assay for Thrombomodulin Biomarker Activity (AID 2283051).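 Also: thrombomodulin protein level measured by ELISA 24 h after dosing.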 The conditions noted are these: primary human coronary artery smooth muscle cells; actives raise or lower the signal.

Read-out in assay [3]: Tissue Factor, F3 (gene 2152)
In words: BSK_CASM3C_TissueFactor: BioMAP Diversity Plus: CASM3C Assay for Tissue Factor Biomarker Activity (AID 2283052).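 Also: cell surface tissue factor protein level read by ELISA.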 The conditions noted are these: primary human coronary artery smooth muscle cells; actives raise or lower the signal.

Read-out in assay [4]: Interferon-gamma inducible Protein 10 (IP10), CXCL10 (gene 3627)
In words: BSK_hDFCGF_IP10: BioMAP Diversity Plus: hDFCGF Assay for Interferon-gamma inducible Protein 10 (IP10) Biomarker Activity (AID 2283053). The conditions noted are these: primary human foreskin fibroblasts; actives raise or lower the signal. An outline of the steps: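 IP-10 levels, quantified by ELISA, are taken from human foreskin fibroblast cultures 24 h after chemical treatment, with DMSO serving as negative control and baseline for bidirectional analysis.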

Read-out in assay [5]: Urokinase-type plasminogen activator receptor (uPAR), PLAUR (gene 5329)
In words: BSK_CASM3C_uPAR: BioMAP Diversity Plus: CASM3C Assay for Urokinase-type plasminogen activator receptor (uPAR) Biomarker Activity (AID 2283054).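 Also: cell-surface uPAR protein level quantified by ELISA.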 The conditions noted are these: primary human coronary artery smooth muscle cells; actives raise or lower the signal.

Read-out in assay [6]: Vascular cell adhesion molecule 1 (VCAM1), VCAM1 (gene 7412)
In words: BSK_CASM3C_VCAM1: BioMAP Diversity Plus: CASM3C Assay for Vascular cell adhesion molecule 1 (VCAM1) Biomarker Activity (AID 2283055).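 Also: VCAM-1 protein level quantified by ELISA on the cells.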 To be noted: primary human coronary artery smooth muscle cells; actives raise or lower the signal.

Read-out in assay [7]: Collagen III, COL3A1 (gene 1281)
As to the kind of experiment: BSK_hDFCGF_CollagenIII: BioMAP Diversity Plus: hDFCGF Assay for Collagen III Biomarker Activity (AID 2283056). The conditions noted are these: primary human foreskin fibroblasts; actives raise or lower the signal. The method, boiled down:
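ELISA readout of Collagen III in human dermal (foreskin) fibroblasts, taken 24 h post-treatment. Gain or loss relative to DMSO vehicle fitted in both directions.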

Read-out in assay [8]: Epidermal growth factor receptor (EGFR), EGFR (gene 1956)
As to the kind of experiment: BSK_hDFCGF_EGFR: BioMAP Diversity Plus: hDFCGF Assay for Epidermal growth factor receptor (EGFR) Biomarker Activity (AID 2283057). The conditions noted are these: primary human foreskin fibroblasts; actives raise or lower the signal. An outline of the steps: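 Measured by ELISA: EGFR levels on primary human foreskin fibroblasts 24 h after chemical treatment, analysed relative to DMSO with bidirectional fitting.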

Read-out in assay [9]: Interleukin-8 (IL8), CXCL8 (gene 3576)
As to the kind of experiment: BSK_hDFCGF_IL8: BioMAP Diversity Plus: hDFCGF Assay for Interleukin-8 (IL8) Biomarker Activity (AID 2283058). To be noted: primary human foreskin fibroblasts; actives raise or lower the signal. The method, boiled down:
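IL-8 levels read by ELISA at 24 hours after dosing human skin fibroblast cultures. Parallel SRB staining assessed overt cytotoxicity, and gain or loss of signal was fitted against DMSO control.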

Assay [10] in a line: BSK_hDFCGF_Proliferation: Cell Proliferation Assessment in the BioMAP Diversity Plus: hDFCGF Assay (AID 2283059).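 Also: curves fitted for both rise and fall of signal versus DMSO baseline.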 To be noted: primary human foreskin fibroblasts. An outline of the steps: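 Primary human foreskin fibroblasts, sub-confluent; […]; 10% TCA fix, 0.1% SRB stain, A560 total protein. Gain/loss fitted bidirectionally vs DMSO control.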
Assay [11] can be described thus: BSK_hDFCGF_SRB: Viability Assessment in the BioMAP Diversity Plus: hDFCGF Assay (AID 2283061).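 Also: cells exposed to compound for 24 h before the read.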 To be noted: primary human foreskin fibroblasts. An outline of the steps: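 Viability was read as total protein: after 10% TCA fixation, wells were stained with 0.1% sulforhodamine B and read at 560 nm. Primary human foreskin fibroblasts were dosed for 24 h, with bidirectional fitting versus DMSO.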

Read-out in assay [12]: TIMP metallopeptidase inhibitor 1 (TIMP1), TIMP1 (gene 7076)
As to the kind of experiment: BSK_hDFCGF_TIMP1: BioMAP Diversity Plus: hDFCGF Assay for TIMP metallopeptidase inhibitor 1 (TIMP1) Biomarker Activity (AID 2283062). To be noted: primary human foreskin fibroblasts; actives raise or lower the signal. An outline of the steps: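 TIMP-1 measured by ELISA 24 h after chemical dosing of primary human skin fibroblasts, with gain or loss fitted relative to DMSO. Parallel SRB staining (560 nm) monitored overt cytotoxicity.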

Read-out in assay [13]: Monokine induced gamma interferon (MIG), CXCL9 (gene 4283)
As to the kind of experiment: BSK_hDFCGF_MIG: BioMAP Diversity Plus: hDFCGF Assay for Monokine induced gamma interferon (MIG) Biomarker Activity (AID 2283063). To be noted: primary human foreskin fibroblasts; actives raise or lower the signal. The method, boiled down:
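Human primary foreskin fibroblasts in the hDFCGF system, exposed to test chemical for 24 h; MIG measured by ELISA. Bidirectional curve fitting against DMSO negative control as activity baseline.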

Read-out in assay [14]: Matrix Metallopeptidase 1 (MMP1), MMP1 (gene 4312)
As to the kind of experiment: BSK_hDFCGF_MMP1: BioMAP Diversity Plus: hDFCGF Assay for Matrix Metallopeptidase 1 (MMP1) Biomarker Activity (AID 2283064). To be noted: primary human foreskin fibroblasts; actives raise or lower the signal. An outline of the steps:
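Primary human foreskin fibroblasts exposed to chemicals for 24 h; MMP1 measured by ELISA. Cytotoxicity tracked by SRB staining in parallel cultures; bidirectional fit relative to DMSO.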

Read-out in assay [15]: Vascular cell adhesion molecule 1 (VCAM1), VCAM1 (gene 7412)
In words: BSK_hDFCGF_VCAM1: BioMAP Diversity Plus: hDFCGF Assay for Vascular cell adhesion molecule 1 (VCAM1) Biomarker Activity (AID 2283065).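 As to AC50: VCAM-1 protein level quantified by ELISA after 24 h chemical exposure.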 The conditions noted are these: primary human foreskin fibroblasts; actives raise or lower the signal. The method, boiled down: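 ELISA readout of VCAM-1 on human dermal fibroblast primary cultures, 24 h after chemical exposure. Gain or loss of signal fitted in both directions against DMSO baseline.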

Read-out in assay [16]: Plasminogen activator inhibitor-1 (PAI1), SERPINE1 (gene 5054)
In words: BSK_hDFCGF_PAI1: BioMAP Diversity Plus: hDFCGF Assay for Plasminogen activator inhibitor-1 (PAI1) Biomarker Activity (AID 2283066). To be noted: primary human foreskin fibroblasts; actives raise or lower the signal. An outline of the steps:
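PAI-1 levels, determined by ELISA, served as the endpoint in human foreskin fibroblast cultures exposed to compound for 24 h, with DMSO as baseline.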

Read-out in assay [17]: Intercellular Adhesion Molecule 1 (ICAM1), ICAM1 (gene 3383)
In words: BSK_KF3CT_ICAM1: BioMAP Diversity Plus: KF3CT Assay for Intercellular Adhesion Molecule 1 (ICAM1) Biomarker Activity (AID 2283067). To be noted: primary human keratinocytes with fibroblasts; actives raise or lower the signal. The method, boiled down: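 Cell-surface ICAM-1 was measured by ELISA 24 h after dosing primary human skin keratinocytes co-cultured with fibroblasts. Parallel SRB staining tracked overt cytotoxicity. Gain or loss of signal was fitted relative to DMSO.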

Read-out in assay [18]: Interferon-gamma inducible Protein 10 (IP10), CXCL10 (gene 3627)
In words: BSK_KF3CT_IP10: BioMAP Diversity Plus: KF3CT Assay for Interferon-gamma inducible Protein 10 (IP10) Biomarker Activity (AID 2283068). To be noted: primary human keratinocytes with fibroblasts; actives raise or lower the signal. The method, boiled down:
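In a primary skin co-culture of keratinocytes and fibroblasts, IP-10 is quantified by ELISA at 24 h after dosing. SRB staining of parallel wells monitors overt toxicity. Curves are fitted both directions against DMSO.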

A short description of assay [19]: BSK_KF3CT_SRB: Viability Assessment in the BioMAP Diversity Plus: KF3CT Assay (AID 2283069).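 Also: total protein by sulforhodamine B staining as a cytotoxicity measure; read 24 h after compound addition.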 The conditions noted are these: primary human keratinocytes with fibroblasts. An outline of the steps: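 Human keratinocyte and foreskin fibroblast co-culture exposed to chemical for 24 h. Total protein measured in parallel cultures by 0.1% sulforhodamine B staining after 10% TCA fixation, read at 560 nm; bidirectional fit relative to DMSO.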

With `CCCCOC(=O)c1ccccc1C(=O)OCCCC`, the result in assay [1], in assay [2], in assay [3], in assay [5], in assay [6] and in [7] was inactive. For the same molecule, the result in [8], in assay [9], in assay [10], in assay [11], in assay [12] and in assay [13] was inactive. The result in assay [14], in assay [15], in assay [16], in assay [17], in assay [18] and in assay [19] was inactive. For the same molecule, the AC50 in assay [2] was 11 µM (active); in assay [4] it was 13.9 µM (active) and 11.8 µM (active); in assay [7], 10.9 µM (active); in assay [15], 14 µM (active).

`CC(C)(C)c1ccc(CSc2cnn(C(C)(C)C)c(=O)c2Cl)cc1`: the result in assay [1], in assay [3], in assay [4], in assay [5], in assay [6] and in [8] was inactive. Besides, the result in assay [9], in assay [11], in assay [12], in assay [14], in assay [16] and in assay [17] was inactive. Also, the AC50 is 31.8 µM (active) in assay [2]; 12.9 µM (active) in assay [7]; 4.68 µM (active) in assay [10]; 31.6 µM (active) in assay [15]; 31.3 µM (active) in assay [18]; 20 µM (active) in [19].

In the case of `C=CCC1=C(C)[C@@H](OC(=O)[C@@H]2[C@@H](C=C(C)C)C2(C)C)CC1=O`, the result in [1], in assay [2], in assay [3], in assay [5], in [6] and in [17] was inactive. Besides, in [18], the result was inactive. Besides, the AC50 was 32.6 µM (active) in [4]; 30.9 µM (active) in assay [7]; 32.4 µM (active) in assay [8]; 33.1 µM (active) in assay [10]; 34.9 µM (active) in assay [11]; 32.1 µM (active) in [12]. In addition, the AC50 in assay [14] was 31 µM (active); in assay [15], 29.6 µM (active); in assay [16], 36.6 µM (active); in assay [19], 20 µM (active).

Regarding `OC(c1ccc(Cl)cc1)(c1cncnc1)c1ccccc1Cl` (stereo unspecified), the result in assay [1], in assay [3], in assay [4], in assay [5], in [6] and in assay [7] was inactive. Moreover, the outcome in assay [8], in [9], in assay [11], in assay [12], in [15] and in [17] was inactive. Also, the result in assay [18] and in assay [19] was inactive. For the same molecule, the AC50 in assay [2] was 16.6 µM (active); in [10], 20 µM (active); in assay [14], 11.5 µM (active); in assay [16], 16.6 µM (active).

Turning to `COP(=S)(OC)Oc1nc(Cl)c(Cl)cc1Cl`, the result in assay [1], in assay [3], in [5], in assay [6], in assay [8] and in assay [9] was inactive. The result in [11], in [12], in assay [14], in assay [16], in assay [17] and in assay [18] was inactive. Besides, the result in assay [19] was inactive. Further, the AC50 was 16.1 µM (active) in assay [2]; 25.4 µM (active) in assay [4]; 20 µM (active) in assay [7]; 28.2 µM (active) in assay [10]; 5.76 µM (active) in [15].

For `CCOC(=O)C(Cl)Cc1cc(-n2nc(C)n(C(F)F)c2=O)c(F)cc1Cl` (stereo unspecified), the outcome in [1], in assay [2], in assay [3], in assay [4], in assay [5] and in assay [6] was inactive. In addition, the result in assay [7], in [8], in [9], in assay [10], in [11] and in assay [12] was inactive. Further, the result in [14], in [15], in [16], in assay [17], in assay [18] and in assay [19] was inactive.

The values are drawn from PubChem BioAssay (EPA / NIEHS).
